Source: PubChem BioAssay (NCATS)
Unmarked numbers belong to inactive results. Calls come from the whole dose curve; as a rule, active = well fitted curve in the direction sought with a large enough effect; inconclusive = small, poorly fitted or top-dose-only effect, or effect the other way, or another doubt; inactive = no such curve, though single readings can be large or run the other way.

Test: qHTS for Inhibitors of Cell Surface uPA Generation: Validation Assay (AID 493164);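 note: RAW 264.7 macrophage cells exposed to compound for 18 h; 0% is about no effect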
Settings: mouse cells, plasminogen activation; series mostly up to 38.3 µM; activity change: at the top concentration
Excerpt: NIH Chemical Genomics Center [NCGC]
NIH Molecular Libraries Probe Centers Network [MLPCN]
Assay Submitter (PI): Thomas Bugge
The overall objective of this project is to perform a quantitative high throughput screen (qHTS) to identify novel compounds that inhibit the generation of cell surface urokinase activity. The urokinase plasminogen activator (uPA) is one of the two primary endogenous systems that mediate plasminogen activation into plasmin. Members of this system, including uPA and its receptor (uPAR), are overexpressed in several malignant tumors. This system plays a major role in adhesion, migration, invasion and metastasis of cancer cells. Small molecule inhibitors of the uPA system will serve as probes to understand the molecular mechanisms of the uPA cascade and better understanding the microenvironmental circumstances that facilitate the activation of plasminogen by uPA, and finally may provide novel candidate agents for anticancer drug therapy.
[…] […] Upon inhibition of the uPA activation cascade, the subsequent cell surface uPA activity-dependent translocation of LF into the cytoplasm is inhibited. ATP-Lite is used to measure intracellular ATP concentrations, which remain increased if LF entry into the cytoplasm is inhibited. This validation assay was performed using a small set of validation compounds.
uPA assay protocol summary:
RAW 264.7 cells were maintained in DMEM medium (Invitrogen, Carlsbad, CA) at 37C under a humidified atmosphere containing 5% CO2 and 95% air. The medium contained 10% FBS, 1 mM sodium pyruvate and 50 U/ml penicillin/streptamycin (Invitrogen, Carlsbad, CA). All compounds were screened as 7-point titration from 2.45 nM to 38.3 uM final concentration. The assay was performed in 1536-well format plate as follows:
1.Dispensing RAW 264.7 cells into 1536-well, white walled tissue culture plates at a density of 4000 cells/well (4 uL).
2.Incubation at 37 C in a 5% CO2 incubator overnight.
3.Serially diluting compounds (1:5 serial dilution; 0.0024 uM to […] final concentration) in 23 nl DMSO.
5.Incubating the compound and reagent-treated plates for 18 hours at 37 C in a 5% CO2 incubator.
6.Adding ATP-Lite (3 ul).
7.Reading plates by ViewLux with an exposure length of 5 seconds.
With CCCCCCCC/C=C\CCCCCCCC(=O)NCc1ccc(O)c(OC)c1 the “activity change” value was 1.61%.
For CCCCCN(CCCCC)C(=O)C(CCC(=O)O)NC(=O)c1ccc(Cl)c(Cl)c1 (stereo not given), the “activity change” value was 0.532%.
In the case of O=C(CCCN1CCC(O)(c2cccc(C(F)(F)F)c2)CC1)c1ccc(F)cc1, the “activity change” value is reported as 0.748%.
For CC1=C(C)C(=O)C(CCCCC#CCCCC#CCO)=C(C)C1=O, the “activity change” value was 0.881%.
For N[C@@H](COP(=O)(O)O)C(=O)O, the “activity change” value was -0.391%.
With CCn1nc(C(=O)O)c(=O)c2cc3c(cc21)OCO3 the “activity change” value was -0.427%.
With CCO/C([O-])=N/c1c[n+](N2CCOCC2)no1 the “activity change” value was -0.685%.
With CC(C)(Oc1ccc(CCNC(=O)c2ccc(Cl)cc2)cc1)C(=O)O the “activity change” value was 1.09%.
For CC(=O)[C@@]1(O)CC[C@H]2[C@@H]3CCC4=CC(=O)CC[C@]4(C)[C@H]3CC[C@@]21C, the “activity change” value was -0.121%.
With NC(=O)c1ncn([C@@H]2O[C@H](CO)[C@@H](O)[C@H]2O)c1O the “activity change” value was -0.749%.
With Cc1ccc(Cl)c(Nc2ccccc2C(=O)O)c1Cl the “activity change” value was -0.224%.
For CSc1ccc(C(=O)c2[nH]c(=O)[nH]c2C)cc1, the “activity change” value was 0.576%.
For CCOC(=O)c1cnc2c(cnn2CC)c1NN=C(C)C, the “activity change” value was 1.46%.
In the case of CNCCCN1c2ccccc2CCc2ccccc21, the “activity change” value is reported as -1.27%.
For CN1C(=O)CC[C@H]1c1cccnc1, the “activity change” value was -0.483%.
For COC(=O)C1=C(C)NC(C)=C(C(=O)OCCN(C)Cc2ccccc2)C1c1cccc([N+](=O)[O-])c1 (stereo not given), the “activity change” value was 2.87%.
In the case of O=C1NCN(c2ccccc2)C12CCN(CCCC(c1ccc(F)cc1)c1ccc(F)cc1)CC2, the “activity change” value is reported as 2.15%.
For Cc1ccc(=O)n(-c2ccccc2)c1, the “activity change” value was -0.542%.
With O=c1[nH]c(=O)n([C@H]2C[C@H](O)[C@@H](CO)O2)cc1Br the “activity change” value was -0.12%.
In the case of CO[C@@]1(NC(=O)CSCC#N)C(=O)N2C(C(=O)O)=C(CSc3nnnn3C)CS[C@@H]21, the “activity change” value is reported as -0.306%.
For CCN(CC)CCNC(=O)c1cc(S(C)(=O)=O)ccc1OC, the “activity change” value was -0.984%.
In the case of Cc1nnc(SCC2=C(C(=O)O)N3C(=O)[C@@H](NC(=O)Cn4cnnn4)[C@H]3SC2)s1, the “activity change” value is reported as -0.195%.
In the case of FC(F)(F)c1ccccc1-n1ccnc1, the “activity change” value is reported as 0.498%.
In the case of CN1CCN(CC(=O)N2c3ccccc3C(=O)Nc3cccnc32)CC1, the “activity change” value is reported as 0.302%.
In the case of COc1ccc([C@@H]2Sc3ccccc3N(CCN(C)C)C(=O)[C@@H]2OC(C)=O)cc1, the “activity change” value is reported as -0.952%.
In the case of CN(C(=O)CCCOc1ccc2[nH]c(=O)ccc2c1)C1CCCCC1, the “activity change” value is reported as -0.668%.
With COc1cc(Cc2cnc(N)nc2N)cc(OC)c1OC the “activity change” value was -0.222%.
With CN1C[C@H](C(=O)N[C@]2(C)O[C@@]3(O)[C@@H]4CCCN4C(=O)[C@H](Cc4ccccc4)N3C2=O)C[C@@H]2c3cccc4[nH]cc(c34)C[C@H]21 the “activity change” value was 0.495%.
In the case of CCCCNc1ccc(C(=O)OCCN(C)C)cc1, the “activity change” value is reported as -1.17%.
In the case of CN(C)CC[C@@H](c1ccc(Br)cc1)c1ccccn1, the “activity change” value is reported as -0.424%.
In the case of NC1=NCC2c3ccccc3Cc3ccccc3N12 (stereo not given), the “activity change” value is reported as -0.0061%.
In the case of Cc1cccc(C)c1NC(=O)C(C)N (stereo not given), the “activity change” value is reported as -0.398%.
In the case of CC(C)(C)NCC(O)c1cc(O)cc(O)c1 (stereo not given), the “activity change” value is reported as -0.264%.
For COCC(=O)O[C@]1(CCN(C)CCCc2nc3ccccc3[nH]2)CCc2cc(F)ccc2[C@@H]1C(C)C, the “activity change” value was 2.18%.
For CCCNC(C)C(=O)Nc1ccccc1C (stereo not given), the “activity change” value was -0.71%.
In the case of NC(=O)c1cn(Cc2c(F)cccc2F)nn1, the “activity change” value is reported as -0.491%.
For CCCN(CCC)CCc1cccc2c1CC(=O)N2, the “activity change” value was -1.06%.
With CCc1cccc(N(C)C(N)=Nc2cccc3ccccc23)c1 the “activity change” value was 0.789%.
With CN(C)CCOC(=O)COc1ccc(Cl)cc1 the “activity change” value was -1.04%.
For CN(C)C(=O)Oc1ccc[n+](C)c1, the “activity change” value was -0.503%.
